Measurements published in PubChem BioAssay AID1159580 (chemical genetic matrix, 2015).
Values joined by “and” are separate entries in the source; they are usually repeats but may differ in a detail not shown here. Equal entries are not always repeated. The campaign covered roughly 5,500 compounds. About 2,000 (36%) were called active. Inconclusive results (about 18%) are left out. Cut-off read from the data, not from the text of the source: active = normalized growth mostly below about 0.91 (no sharp cut-off); inconclusive = no clear call, values can overlap the other calls; inactive = mostly above about 0.92. Some of the results follow.

Experiment: chemical genetic growth profiling, strain panel (AID 1159580);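 note: tested at 20 µM; growth read once vehicle control cultures reached saturation at 30 °C; 1 = growth at the plate median or of vehicle wells; lower values mean less growth of the strain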
Conditions: growth OD

Measured: normalized growth

CCN(CC)CCNC(=O)c1cc(Cl)c(N)cc1OC
inactive: S. cerevisiae deletion strains, locus YJR075W, strain HOC1, stronger effect = lower value 0.998 | S. cerevisiae deletion strains, locus YKL009W, strain mrt4, stronger effect = lower value 1.01 | S. cerevisiae deletion strains, locus YKL068W, stronger effect = lower value 1.01 | S. cerevisiae deletion strains, locus YKL085W, strain MDH1 (second series), stronger effect = lower value 1 | S. cerevisiae deletion strains, locus YKL085W, strain MDH1, stronger effect = lower value 1 | S. cerevisiae deletion strains, locus YKL160W, strain elf1, stronger effect = lower value 0.97 | S. cerevisiae deletion strains, locus YKL190W, strain CNB1, stronger effect = lower value 1.02 | S. cerevisiae deletion strains, locus YKR001C, strain vps1, stronger effect = lower value 1 | S. cerevisiae deletion strains, locus YKR026C, strain gcn3, stronger effect = lower value 0.996 | S. cerevisiae deletion strains, locus YKR091W, strain srl3, stronger effect = lower value 0.972 | S. cerevisiae deletion strains, locus YLL001W, strain dnm1, stronger effect = lower value 0.921 | S. cerevisiae deletion strains, locus YLL026W, stronger effect = lower value 0.977 | S. cerevisiae deletion strains, locus YLL041C, strain sdh2, stronger effect = lower value 0.991 | S. cerevisiae deletion strains, locus YLR027C, strain aat2, stronger effect = lower value 0.983 | S. cerevisiae deletion strains, locus YLR039C, strain RIC1, stronger effect = lower value 0.996 | S. cerevisiae deletion strains, locus YLR058C, strain SHM2, stronger effect = lower value 1.01 | S. cerevisiae deletion strains, locus YLR102C, strain apc9, stronger effect = lower value 0.992 | S. cerevisiae deletion strains, locus YLR113W, strain HOG1, stronger effect = lower value 1.06 | S. cerevisiae deletion strains, locus YLR221C, strain rsa3, stronger effect = lower value 0.961 | S. cerevisiae deletion strains, locus YLR258W, strain gsy2, stronger effect = lower value 0.997 | S. cerevisiae deletion strains, locus YLR262C, strain YPT6 (second series), stronger effect = lower value 0.977 | S. cerevisiae deletion strains, locus YLR262C, strain YPT6, stronger effect = lower value 1.05 | S. cerevisiae deletion strains, locus YLR268W, strain sec22, stronger effect = lower value 0.963 | S. cerevisiae deletion strains, locus YLR320W, strain mms22, stronger effect = lower value 0.962 | S. cerevisiae deletion strains, locus YLR330W, strain CHS5, stronger effect = lower value 1 | S. cerevisiae deletion strains, locus YLR342W, strain FKS1 (second series), stronger effect = lower value 0.995 | S. cerevisiae deletion strains, locus YLR342W, strain FKS1, stronger effect = lower value 0.983 | S. cerevisiae deletion strains, locus YLR357W, strain rsc2, stronger effect = lower value 0.965 | S. cerevisiae deletion strains, locus YLR370C, strain arc18, stronger effect = lower value 0.973 | S. cerevisiae deletion strains, locus YLR371W, strain rom2, stronger effect = lower value 0.995 | S. cerevisiae deletion strains, locus YLR384C, strain iki3, stronger effect = lower value 0.976 | S. cerevisiae deletion strains, locus YLR418C, strain cdc73, stronger effect = lower value 0.976 | S. cerevisiae deletion strains, locus YML016C, strain PPZ1, stronger effect = lower value 1.01 | S. cerevisiae deletion strains, locus YML032C, strain rad52, stronger effect = lower value 0.987 | S. cerevisiae deletion strains, locus YML120C, strain ndi1, stronger effect = lower value 0.945 | S. cerevisiae deletion strains, locus YML124C, strain tub3, stronger effect = lower value 1 | S. cerevisiae deletion strains, locus YMR058W, strain fet3, stronger effect = lower value 0.983 | S. cerevisiae deletion strains, locus YMR078C, strain ctf18, stronger effect = lower value 0.994 | S. cerevisiae deletion strains, locus YMR125W, strain sto1, stronger effect = lower value 0.951 | S. cerevisiae deletion strains, locus YMR129W, stronger effect = lower value 0.995 | S. cerevisiae deletion strains, locus YMR205C, strain PFK2, stronger effect = lower value 0.954 | S. cerevisiae deletion strains, locus YMR223W, strain ubp8, stronger effect = lower value 0.997 | S. cerevisiae deletion strains, locus YMR231W, strain pep5, stronger effect = lower value 0.992 | S. cerevisiae deletion strains, locus YMR263W, strain SAP30, stronger effect = lower value 1.01 and 1 | S. cerevisiae deletion strains, locus YMR307W, strain GAS1, stronger effect = lower value 1.01 | S. cerevisiae deletion strains, locus YNL067W, strain RPL9B, stronger effect = lower value 1 | S. cerevisiae deletion strains, locus YNL071W, strain lat1, stronger effect = lower value 0.984 | S. cerevisiae deletion strains, locus YNL128W, strain TEP1, stronger effect = lower value 1.03 | S. cerevisiae deletion strains, locus YNL153C, strain GIM3, stronger effect = lower value 0.996 and 0.998 | S. cerevisiae deletion strains, locus YNL175C, strain NOP13, stronger effect = lower value 1 | S. cerevisiae deletion strains, locus YNL183C, strain NPR1, stronger effect = lower value 0.991 | S. cerevisiae deletion strains, locus YNL197C, strain WHI3, stronger effect = lower value 1.02 | S. cerevisiae deletion strains, locus YNL209W, strain ssb2, stronger effect = lower value 0.974 | S. cerevisiae deletion strains, locus YNL224C, strain SQS1, stronger effect = lower value 1.01 | S. cerevisiae deletion strains, locus YNL233W, strain BNI4, stronger effect = lower value 1 | S. cerevisiae deletion strains, locus YNL248C, strain rpa49, stronger effect = lower value 0.983 | S. cerevisiae deletion strains, locus YNL250W, strain rad50, stronger effect = lower value 0.992 | S. cerevisiae deletion strains, locus YNL271C, strain bni1, stronger effect = lower value 1 | S. cerevisiae deletion strains, locus YNL298W, strain CLA4, stronger effect = lower value 1 | S. cerevisiae deletion strains, locus YNL307C, strain MCK1, stronger effect = lower value 0.992 | S. cerevisiae deletion strains, locus YNL322C, strain KRE1 (second series), stronger effect = lower value 0.973 | S. cerevisiae deletion strains, locus YNL322C, strain KRE1, stronger effect = lower value 1.01 | S. cerevisiae deletion strains, locus YNR049C, strain mso1, stronger effect = lower value 0.962 | S. cerevisiae deletion strains, locus YNR052C, strain pop2, stronger effect = lower value 1.01 | S. cerevisiae deletion strains, locus YOL006C, strain TOP1, stronger effect = lower value 1.03 | S. cerevisiae deletion strains, locus YOL012C, strain htz1 1.1 | S. cerevisiae deletion strains, locus YOL147C, strain pex11, stronger effect = lower value 0.995 | S. cerevisiae deletion strains, locus YOR001W, strain rrp6, stronger effect = lower value 1 | S. cerevisiae deletion strains, locus YOR061W, strain CKA2, stronger effect = lower value 1 | S. cerevisiae deletion strains, locus YOR069W, strain VPS5, stronger effect = lower value 1.01 | S. cerevisiae deletion strains, locus YOR070C, strain gyp1, stronger effect = lower value 0.992 | S. cerevisiae deletion strains, locus YOR080W, strain dia2, stronger effect = lower value 0.987 | S. cerevisiae deletion strains, locus YOR083W, strain WHI5 (second series), stronger effect = lower value 0.999 | S. cerevisiae deletion strains, locus YOR083W, strain WHI5, stronger effect = lower value 0.964 | S. cerevisiae deletion strains, locus YOR106W, strain vam3, stronger effect = lower value 0.932 | S. cerevisiae deletion strains, locus YOR136W, strain idh2, stronger effect = lower value 0.994 | S. cerevisiae deletion strains, locus YOR144C, strain elg1, stronger effect = lower value 1 | S. cerevisiae deletion strains, locus YOR184W, strain ser1, stronger effect = lower value 0.986 | S. cerevisiae deletion strains, locus YOR231W, strain MKK1, stronger effect = lower value 1.05 | S. cerevisiae deletion strains, locus YOR265W, strain rbl2, stronger effect = lower value 0.993 | S. cerevisiae deletion strains, locus YOR270C, strain vph1, stronger effect = lower value 0.947 | S. cerevisiae deletion strains, locus YOR290C, strain snf2, stronger effect = lower value 0.909 | S. cerevisiae deletion strains, locus YOR316C, strain cot1, stronger effect = lower value 0.991 | S. cerevisiae deletion strains, locus YPL051W, strain arl3, stronger effect = lower value 0.998 | S. cerevisiae deletion strains, locus YPL055C, strain LGE1, stronger effect = lower value 1.02 and 1 | S. cerevisiae deletion strains, locus YPL078C, strain atp4, stronger effect = lower value 0.975 | S. cerevisiae deletion strains, locus YPL106C, strain sse1, stronger effect = lower value 0.971 | S. cerevisiae deletion strains, locus YPL240C, strain hsp82, stronger effect = lower value 0.98 | S. cerevisiae deletion strains, locus YPL241C, strain CIN2, stronger effect = lower value 1.01 | S. cerevisiae deletion strains, locus YPL256C, strain CLN2, stronger effect = lower value 1.13 | S. cerevisiae deletion strains, locus YPR119W, strain clb2, stronger effect = lower value 0.987 | S. cerevisiae deletion strains, locus YPR141C, strain kar3, stronger effect = lower value 0.993 | S. cerevisiae deletion strains, locus YPR163C, strain tif3, stronger effect = lower value 0.99 | S. cerevisiae deletion strains, locus YPR167C, strain met16, stronger effect = lower value 0.992 | S. cerevisiae deletion strains, strain wtn01, stronger effect = lower value 0.982 | S. cerevisiae strains, strain wild type, stronger effect = lower value 1.01
